According to PubChem BioAssay AID1159580 (chemical genetic matrix, 2015):
“And” between values parts separate entries of the source, which are not always exact repeats. Equal values may be shown once. In all, about 5,500 compounds went through this assay and about 2,000 (36%) were called active. About 18% were inconclusive and are not listed. Rule as the data show it: active = normalized growth mostly below about 0.91 (no sharp cut-off); inconclusive = no clear call, values can overlap the other calls; inactive = mostly above about 0.92. Some of the results follow.

Assay: chemical genetic growth profiling, strain panel (AID 1159580);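 also: tested at 20 µM; growth read once vehicle control cultures reached saturation at 30 °C; 1 = growth at the plate median or of vehicle wells; lower values mean less growth of the strain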
Details: S. cerevisiae deletion strains, growth OD

Measured: normalized growth

CN1CCN(CC(=O)N2c3ccccc3C(=O)Nc3cccnc32)CC1
inactive: locus YAL013W, strain DEP1, hits give low values 1.01 | locus YAL021C, strain ccr4, hits give low values 0.991 | locus YAL026C, strain drs2, hits give low values 1.03 | locus YAL030W, strain snc1, hits give low values 0.999 | locus YAL040C, strain CLN3, hits give low values 0.963 | locus YBL061C, strain skt5, hits give low values 1.01 | locus YBR009C, strain hhf1, hits give low values 0.999 | locus YBR021W, strain FUR4, hits give low values 1.02 | locus YBR023C, strain chs3, hits give low values 1.01 | locus YBR171W, strain sec66, hits give low values 1.02 | locus YBR229C, strain ROT2, hits give low values 1.01 | locus YBR231C, strain swc5, hits give low values 1.01 | locus YBR279W, strain paf1, hits give low values 1.01 | locus YCL011C, strain gbp2, hits give low values 1.02 | locus YCL016C, strain dcc1, hits give low values 1 | locus YCL029C, strain bik1, hits give low values 1.02 | locus YCL061C, strain MRC1 (second series), hits give low values 0.981 | locus YCL061C, strain MRC1, hits give low values 1.02 | locus YCL069W, strain vba3, hits give low values 1.03 | locus YCR088W, strain abp1, hits give low values 1.01 | locus YDL005C, strain med2, hits give low values 0.999 | locus YDL035C, strain GPR1, hits give low values 1.02 | locus YDL040C, strain nat1, hits give low values 0.992 | locus YDL074C, strain BRE1, hits give low values 1.05 | locus YDL101C, strain DUN1, hits give low values 1.02 | locus YDL134C, strain PPH21, hits give low values 0.991 | locus YDL185W, strain tfp1, hits give low values 1 | locus YDL192W, strain arf1, hits give low values 1.01 | locus YDR001C, strain nth1, hits give low values 1.01 | locus YDR069C, strain doa4, hits give low values 0.989 | locus YDR101C, strain arx1, hits give low values 1 | locus YDR137W, strain rgp1, hits give low values 1.02 | locus YDR150W, strain NUM1, hits give low values 1.01 and 1 | locus YDR159W, strain sac3, hits give low values 1.01 | locus YDR162C, strain NBP2, hits give low values 1.01 | locus YDR195W, strain ref2 0.999 | locus YDR297W, strain sur2, hits give low values 1.01 | locus YDR318W, strain mcm21, hits give low values 1.02 | locus YDR334W, strain swr1, hits give low values 1.04 | locus YDR335W, strain msn5, hits give low values 1.04 | locus YDR363W, strain ESC2, hits give low values 1.02 | locus YDR388W, hits give low values 1.02 | locus YDR392W, strain spt3, hits give low values 1.01 | locus YDR502C, strain sam2, hits give low values 1.02 | locus YEL003W, strain gim4, hits give low values 1.01 | locus YEL037C, strain rad23, hits give low values 1.01 | locus YEL061C, strain CIN8 (second series), hits give low values 1.03 | locus YEL061C, strain CIN8, hits give low values 1.01 | locus YER002W, strain NOP16, hits give low values 0.986 | locus YER015W, strain faa2, hits give low values 1.02 | locus YER016W, strain bim1, hits give low values 0.997 | locus YER110C, hits give low values 1.02 | locus YER111C, strain swi4, hits give low values 1.02 | locus YER155C, strain BEM2 (second series), hits give low values 1.08 | locus YER155C, strain BEM2, hits give low values 1.01 | locus YER167W, strain BCK2, hits give low values 1.02 | locus YFR010W, strain ubp6, hits give low values 1.02 | locus YGL078C, strain dbp3, hits give low values 1.01 | locus YGL086W, strain mad1, hits give low values 1.01 | locus YGL167C, strain pmr1, hits give low values 1.01 | locus YGL173C, strain kem1, hits give low values 1.06 | locus YGL227W, strain vid30, hits give low values 1.02 | locus YGL240W, strain doc1, hits give low values 1.02 | locus YGL248W, strain PDE1, hits give low values 1.01 | locus YGL253W, strain hxk2, hits give low values 1.01 | locus YGR078C, strain PAC10, hits give low values 1.02 | locus YGR135W, strain pre9, hits give low values 1.01 | locus YGR229C, strain SMI1, hits give low values 1.01 and 0.968 | locus YGR252W, strain gcn5, hits give low values 0.995 | locus YHR013C, strain ard1, hits give low values 1.03 | locus YHR027C, strain rpn1, hits give low values 1.01 | locus YHR030C, strain SLT2, hits give low values 1.01 and 0.978 | locus YHR079C, strain IRE1 (second series), hits give low values 1.02 | locus YHR079C, strain IRE1, hits give low values 0.986 | locus YHR094C, strain hxt1, hits give low values 1.02 | locus YHR129C, strain ARP1, hits give low values 0.995 | locus YHR142W, strain chs7, hits give low values 1.04 | locus YHR200W, strain rpn10, hits give low values 1.01 | locus YIL066C, strain RNR3, hits give low values 1.01 | locus YIL073C, strain SPO22, hits give low values 1.02 | locus YIL125W, strain kgd1, hits give low values 1.01 | locus YIR030C, strain dcg1, hits give low values 1.01 | locus YJL092W, strain hpr5, hits give low values 1.02 | locus YJL095W, strain BCK1 (second series), hits give low values 0.991 | locus YJL095W, strain BCK1, hits give low values 1.04 and 0.99 | locus YJL115W, strain asf1, hits give low values 1.01 | locus YJL129C, strain trk1, hits give low values 1.03 | locus YJL134W, strain LCB3, hits give low values 1.01 | locus YJL154C, strain vps35, hits give low values 1.01 | locus YJL164C, strain tpk1, hits give low values 1.01 | locus YJL166W, strain qcr8, hits give low values 1.03 | locus YJL168C, strain set2, hits give low values 1.02 | locus YJL187C, strain SWE1 (second series), hits give low values 1.01 | locus YJR043C, strain POL32, hits give low values 1.01 | locus YJR066W, strain TOR1, hits give low values 0.926
